{"source": "PubChem BioAssay AID1347417", "about": "(National Center for Advancing Translational Sciences (NCATS), 2020)", "note": "The campaign covered roughly 120,000 compounds. About 5,300 (4.4%) were called active. Another 22% or so got no clear call; they are omitted. Calls follow the shape of the dose curve; as a rule, active = well fitted inhibition curve with a large enough effect; inconclusive = small, poorly fitted or top-dose-only effect; inactive = no such curve, though single readings can be large or run the other way. The list comes from a sample in which actives are over-represented; it also holds similar structures and randomly drawn compounds. Entries that show only a call come without a potency. Potency is read from the fitted curve at half-maximal effect."}
{"assay": "qHTS Primary assay for Inhibitors of Plasmodium falciparum Dd2 growth in vitro; also: nearly all actives have a fitted effect of over 65% in size", "details": "P. falciparum Dd2 growth, SYBR Green, 72 h; series mostly up to 28.9 µM", "summary_of_the_method": "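Readout: SYBR Green fluorescence, 485 nm excitation, 535 nm emission, after ~16 h lysis at 37C. Before that, Dd2-infected red cells (2.5% hematocrit) grew 72 h with compound, 29 uM top final concentration.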"}
{"smiles": "CC1=C[C@@H](CNC(=O)CC2(CC(=O)O)CCCC2)[C@H](C(C)C)C[C@H]1Cc1nc2c(C)cccc2[nH]1", "Potency": "inactive"}
{"smiles": "Cc1ccsc1CN1CCCCCNC(=O)[C@@H]2CCC[C@@H]21", "Potency": "inactive"}
{"smiles": "COc1ccc(NC(=O)N2CCC(O)(c3csc(CN4CCc5ccccc5C4)n3)CC2)cc1", "Potency": "inactive"}
{"smiles": "O=C(O)CCn1ncc2cc(OC3CCN(C(=O)C4CCCC4)CC3)ccc21", "Potency": "inactive"}
{"smiles": "CCCNC(=O)CCC1CCN(C(=O)c2ccc(C)cc2)CC1", "Potency": "inactive"}
{"smiles": "COC[C@H]1CCCN1Cc1nc(C2(O)CCN(C(=O)C3CCOCC3)CC2)cs1", "Potency": "inactive"}
{"smiles": "Cc1cc(C[C@@H]2COC[C@@H]2NC(=O)c2ccc3nc(C)[nH]c3c2)on1", "Potency": "inactive"}
{"smiles": "CCCC(=O)N1CCC(N2C(=O)C(O)C23CCCCC3)CC1", "note": "(centres undefined)", "Potency": "inactive"}
{"smiles": "COc1ccccc1C(=O)Nc1ccc2c(c1)CN(Cc1ccccc1)C(=O)C(C)O2", "note": "(centres undefined)", "Potency": "inactive"}
{"smiles": "CC(C)OC(=O)c1ccc(NC(=O)Cn2nc3c(cc2=O)CCCCC3)cc1", "Potency": "inactive"}
{"smiles": "OC[C@@H]1CN(Cc2cccnc2)C[C@H]1c1ccncc1", "Potency": "inactive"}
{"smiles": "CCOc1ccc(-n2nc3ccc(NC(=O)c4ccc(OC)c(Cl)c4)cc3n2)cc1", "Potency": "inactive"}
{"smiles": "Cc1cc(C)cc(C(=O)NCCc2noc(C)n2)c1", "Potency": "inactive"}
{"smiles": "Cn1cc(CN2CCCN(C(=O)c3ccco3)CC2)c(-c2ccc(C3CCCCC3)cc2)n1", "Potency": "8.91 µM (active)"}
{"smiles": "CSc1nccc(N2CCC(c3nccn3Cc3cccnc3)CC2)n1", "Potency": "inactive"}
{"smiles": "O=C(CCc1ccccc1)Nc1ccc([C@@H](O)[C@H]2COCC(=O)N2Cc2ccccc2F)cc1", "Potency": "11.2 µM (active)"}
{"smiles": "O=C1OCC2(CCN(Cc3ccc(F)c(Cl)c3)C2)N1Cc1ccccn1", "note": "(centres undefined)", "Potency": "inactive"}
{"smiles": "Cc1ccc(CNC(=O)c2ccc3c(c2)N(C)C2CCCCN2C3=O)cc1C", "note": "(centres undefined)", "Potency": "inactive"}
{"smiles": "Oc1ccc(-c2nc(C3CC3)nc3c2CCN(Cc2cccc(F)c2)CC3)cc1", "Potency": "inactive"}
{"smiles": "Cc1cccc(C(=O)N2C[C@@H](Oc3cccnc3)C[C@H]2C(=O)N2CCCC2)c1", "Potency": "inactive"}
{"smiles": "C=C(C)CN(CC)C(=O)c1c(C)oc2c1CN(Cc1cccc(F)c1)CC2", "Potency": "8.91 µM (active)"}
{"smiles": "NCC(=O)N1CCCC2(Cc3ccccc3CN2C(=O)c2cccc(Cl)c2)C1", "note": "(centres undefined)", "Potency": "11.2 µM (active)"}
{"smiles": "CC(=O)N1CCCN(Cc2nnc(C(=O)N3CCC[C@@H]3C(c3ccccc3)c3ccccc3)n2-c2ccccc2)CC1", "Potency": "inactive"}
{"smiles": "CCOC(=O)c1ccc(NC(=O)C2CC(=O)N(c3ccc(C(C)C)cc3)C2)cc1", "note": "(centres undefined)", "Potency": "inactive"}
{"smiles": "CCOc1ccc(-c2cc3nc(C4CCN(C(=O)OC(C)(C)C)CC4)c(C(=O)Nc4cccc(CC)c4)cn3n2)cc1", "Potency": "7.94 µM (active)"}
{"smiles": "CN1CCOC(CNc2ncc(C(C)(C)C(=O)O)c(N3CCOCC3)n2)C1", "note": "(centres undefined)", "Potency": "inactive"}
{"smiles": "C[C@]1(CO)C2CC[C@@H](O)[C@@H](CC(=O)N3CC[C@@H](O)C3)[C@]2(C)CC[C@H]1OC(=O)Nc1ccc(Oc2ccccc2)cc1", "note": "(some centres undefined)", "Potency": "inactive"}
{"smiles": "COc1ccccc1-c1cc(-c2cn[nH]c2)c2cncn2c1", "Potency": "12.6 µM (active)"}
{"smiles": "COc1cccc([C@H]2CN(c3cc(C)nc(N)n3)[C@@H]3C4CCN(CC4)[C@H]23)c1", "Potency": "11.2 µM (active)"}
